Where “and” joins values, the source holds several entries; their conditions need not be identical. Equal values may be shown once. Results filed as inconclusive are left out. Entries that show only a call come without a potency. Calls of active or inactive are those of the source. The call rests on the fitted dose curve; in most records, active means well fitted curve in the direction sought with a large enough effect; inconclusive means small, poorly fitted or top-dose-only effect, or another doubt; inactive means no such curve, though single readings can be large; an effect the other way counts as inactive or inconclusive.
What was measured:
[1] = qHTS of pediatric cancer cell lines to identify multiple opportunities for drug repurposing: Primary screen for BT-12 cells (AID 1347101); further: nearly all actives have a fitted effect of over 25% in size; further: potency means the concentration at half of the fitted maximal effect
How it was run: (§1)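 Cells (500-1,000/well) rested 5 h, then received compounds for 48 h; metabolically active cells were measured by CellTiter-Glo luminescence. Final concentrations spanned up to 46 µM (MIPE, 11-point) or 0.59 nM-46 µM (NPC, 8-point) in primary screens, 11-point in follow-ups.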

[2] = qHTS of pediatric cancer cell lines to identify multiple opportunities for drug repurposing: Primary screen for Rh18 cells (AID 1347102); further: nearly all actives have a fitted effect of over 65% in size; further: potency means the concentration at half of the fitted maximal effect
How it was run: as §1

[3] = qHTS of pediatric cancer cell lines to identify multiple opportunities for drug repurposing: Primary screen for OHS-50 cells (AID 1347103); further: nearly all actives have a fitted effect of over 40% in size; further: potency means the concentration at half of the fitted maximal effect
How it was run: as §1

[4] = qHTS of pediatric cancer cell lines to identify multiple opportunities for drug repurposing: Primary screen for RD cells (AID 1347104); further: nearly all actives have a fitted effect of over 55% in size; further: potency means the concentration at half of the fitted maximal effect
How it was run: (§2)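 ATP-based luminescence (CellTiter-Glo) quantifies viability after a 48-hour exposure. Compounds are dosed across 8 or 11 final concentrations; DMSO and 2.3 µM bortezomib serve as controls.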

[5] = qHTS of pediatric cancer cell lines to identify multiple opportunities for drug repurposing: Primary screen for MG 63 (6-TG R) cells (AID 1347105); further: nearly all actives have a fitted effect of over 50% in size; further: potency means the concentration at half of the fitted maximal effect
How it was run: as §2

[6] = qHTS of pediatric cancer cell lines to identify multiple opportunities for drug repurposing: Primary screen for control Hh wild type fibroblast cells (AID 1347106);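 further: series mostly up to about 46 µM; a drop in luminescence marks cytotoxicity and a rise apparent proliferation; nearly all actives have a fitted effect of over 55% in size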
How it was run: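 Viability after 48 h compound treatment at 37C, 500-1,000 cells/well, read as ATP luminescence with CellTiter-Glo. Primary screens used 11-point (MIPE, 0.78 nM-46 µM) or 8-point (NPC, 0.59 nM-46 µM) final concentrations; follow-up screens used 11-point dilutions.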

[7] = qHTS of pediatric cancer cell lines to identify multiple opportunities for drug repurposing: Primary screen for Rh30 cells (AID 1347107); further: series mostly up to about 46 µM; nearly all actives have a fitted effect of over 75% in size
How it was run: as §1

[8] = qHTS of pediatric cancer cell lines to identify multiple opportunities for drug repurposing: Primary screen for Rh41 cells (AID 1347108); further: nearly all actives have a fitted effect of over 70% in size; further: potency means the concentration at half of the fitted maximal effect
How it was run: as §2

[9] = qHTS of pediatric cancer cell lines to identify multiple opportunities for drug repurposing: Confirmatory screen for NB1643 cells (AID 1347109); further: nearly all actives have a fitted effect of over 45% in size; further: potency means the concentration at half of the fitted maximal effect
How it was run: as §1

[10] = qHTS of pediatric cancer cell lines to identify multiple opportunities for drug repurposing: Confirmatory screen for A673 cells (AID 1347110);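 further: cells exposed to compound for 48 h before the viability read; nearly all actives have a fitted effect of over 65% in size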; further: potency means the concentration at half of the fitted maximal effect
How it was run: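 Viability was read as ATP luminescence (CellTiter-Glo) after 48 h of compound exposure at 37 C in A673 cells seeded at 500-1,000/well. Titrations reached 46 uM final, with 11 points in the confirmatory screen. Concentration-response curves were fitted directly.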

N[C@@H](Cc1c[nH]c2ccc(O)cc12)C(=O)O
Potency [1]: inactive | Potency [2]: inactive | Potency [3]: inactive | Potency [4]: inactive | Potency [5]: inactive | Potency [6]: inactive | outcome [7]: inactive | Potency [8]: inactive

CC(COc1ccccc1)N(CCCl)Cc1ccccc1 (stereo not given)
Potency [1]: 9.68 µM (active) | Potency [2]: inactive | Potency [3]: 24.3 µM (active) | Potency [4]: inactive | Potency [5]: inactive | Potency [6]: inactive | outcome [7]: inactive | Potency [8]: inactive | Potency [9]: 16.5 µM (active)

C[C@](N)(Cc1ccc(O)c(O)c1)C(=O)O
Potency [1]: inactive | Potency [2]: inactive | Potency [3]: inactive | Potency [4]: inactive | Potency [5]: inactive | Potency [6]: inactive | outcome [7]: inactive | Potency [8]: inactive

O=C(Nc1ccc([N+](=O)[O-])cc1Cl)c1cc(Cl)ccc1O
Potency [1]: 1.69 µM (active) and 1.93 µM (active) | Potency [2]: 3.72 µM (active) | Potency [3]: 1.51 µM (active) and 863 nM (active) | Potency [4]: 3.26 µM (active) and 1.48 µM (active) | Potency [5]: 3.66 µM (active) and 1.18 µM (active) | Potency [6]: inactive | outcome [7]: inactive | Potency [9]: 1.62 µM (active) | Potency [10]: 5.12 µM (active)

COc1cc2c(c(OC)c1OC)-c1ccc(OC)c(=O)cc1[C@@H](NC(C)=O)CC2
Potency [1]: 11 nM (active) and 1 nM (active) | Potency [2]: inactive | Potency [3]: 4.9 nM (active) and 1 nM (active) | Potency [5]: inactive | Potency [6]: inactive | outcome [7]: inactive | Potency [8]: 20.9 µM (active) | Potency [9]: 0.0447 µM (active) | Potency [10]: 0.0316 µM (active)

COc1ccccc1OCC(O)CN1CCN(CC(=O)Nc2c(C)cccc2C)CC1 (stereo not given)
Potency [1]: inactive | Potency [2]: inactive | Potency [3]: inactive | Potency [4]: inactive | Potency [5]: inactive | Potency [6]: inactive | outcome [7]: inactive | Potency [8]: inactive

CCC1(c2ccccc2)C(=O)NCNC1=O
Potency [1]: inactive | Potency [2]: inactive | Potency [3]: inactive | Potency [6]: inactive | outcome [7]: inactive

CC[C@@]1(O)C(=O)OCc2c1cc1n(c2=O)Cc2cc3c(CN(C)C)c(O)ccc3nc2-1
Potency [1]: 309 nM (active) and 1.37 µM (active) | Potency [2]: 473 nM (active) and 1.48 µM (active) | Potency [3]: 27.6 nM (active) and 109 nM (active) | Potency [4]: 2.66 µM (active) and 4.69 µM (active) | Potency [5]: 66.8 nM (active) and 296 nM (active) | Potency [8]: 2.11 µM (active) and 2.64 µM (active) | Potency [9]: 0.329 µM (active) | Potency [10]: 0.131 µM (active)

CS(=O)(=O)Nc1ccc([N+](=O)[O-])cc1Oc1ccccc1
Potency [1]: inactive | Potency [2]: inactive | Potency [3]: inactive | Potency [4]: inactive | Potency [5]: inactive | Potency [6]: inactive | outcome [7]: inactive | Potency [8]: inactive | Potency [9]: inactive | Potency [10]: inactive

CCOC(=O)C(C)(C)Oc1ccc(Cl)cc1
Potency [1]: inactive | Potency [2]: inactive | Potency [3]: inactive | Potency [4]: inactive | Potency [5]: inactive | Potency [6]: inactive | outcome [7]: inactive | Potency [8]: inactive

CC(C)C(=O)Nc1ccc([N+](=O)[O-])c(C(F)(F)F)c1
Potency [1]: 11 µM (active) | Potency [2]: inactive | Potency [3]: 24.6 µM (active) and 432 nM (active) | outcome [7]: inactive | Potency [9]: inactive | Potency [10]: 10.4 µM (active)

NC12CC3CC(CC(C3)C1)C2
Potency [1]: inactive | Potency [2]: inactive | Potency [3]: inactive | Potency [4]: inactive | Potency [5]: inactive | Potency [6]: inactive | outcome [7]: inactive | Potency [9]: inactive | Potency [10]: inactive

NC(CO)C(=O)NNCc1ccc(O)c(O)c1O (stereo not given)
Potency [1]: inactive | Potency [2]: inactive | Potency [3]: inactive | Potency [5]: inactive | Potency [6]: inactive | outcome [7]: inactive

CC(C)(Oc1ccc(C2CC2(Cl)Cl)cc1)C(=O)O (stereo not given)
Potency [1]: inactive | Potency [2]: inactive | Potency [3]: inactive | Potency [4]: inactive | Potency [5]: inactive | Potency [6]: inactive | outcome [7]: inactive | Potency [8]: inactive

COc1ccc(CCN(C)CCCC(C#N)(c2ccc(OC)c(OC)c2)C(C)C)cc1OC (stereo not given)
Potency [1]: inactive | Potency [2]: inactive | Potency [3]: inactive | Potency [4]: inactive | Potency [5]: inactive | Potency [6]: inactive | outcome [7]: inactive | Potency [8]: inactive

CN1C(C(=O)Nc2ccccn2)=C(O)c2ccccc2S1(=O)=O
Potency [1]: inactive | Potency [2]: inactive | Potency [3]: inactive | Potency [4]: inactive | Potency [5]: inactive | Potency [6]: inactive | outcome [7]: inactive | Potency [8]: inactive

CC(C(=O)O)c1cccc(C(=O)c2ccccc2)c1 (stereo not given)
Potency [1]: inactive | Potency [2]: inactive | Potency [3]: inactive | Potency [5]: inactive | Potency [6]: inactive | outcome [7]: inactive | Potency [8]: inactive

CCOC(=O)c1ncn2c1CN(C)C(=O)c1cc(F)ccc1-2
Potency [1]: inactive | Potency [2]: inactive | Potency [3]: inactive | Potency [4]: inactive | Potency [5]: inactive | Potency [6]: inactive | outcome [7]: inactive | Potency [8]: inactive

CN(C)C(=O)C(CCN1CCC(O)(c2ccc(Cl)cc2)CC1)(c1ccccc1)c1ccccc1
Potency [1]: 19.3 µM (active) and 21.9 µM (active) | Potency [2]: 20.9 µM (active) | Potency [3]: 21.7 µM (active) and 19.5 µM (active) | Potency [4]: 26.4 µM (active) and 26.6 µM (active) | Potency [6]: inactive

Cc1cc(C(C)(C)C)c(O)c(C)c1CC1=NCCN1
Potency [1]: inactive | Potency [2]: inactive | Potency [3]: inactive | Potency [5]: inactive | Potency [6]: inactive | outcome [7]: inactive

O=C(c1ccc(F)cc1)C1CCN(CCn2c(=O)[nH]c3ccccc3c2=O)CC1
Potency [1]: inactive | Potency [2]: inactive | Potency [3]: inactive | Potency [4]: inactive | Potency [5]: inactive | Potency [6]: inactive | outcome [7]: inactive | Potency [8]: inactive

CN(Cc1cnc2nc(N)nc(N)c2n1)c1ccc(C(=O)N[C@@H](CCC(=O)O)C(=O)O)cc1
Potency [1]: 0.0062 µM (active) | Potency [2]: inactive | Potency [3]: 0.0098 µM (active) | Potency [4]: 10.6 nM (active) | Potency [5]: inactive | Potency [6]: inactive | outcome [7]: inactive | Potency [8]: inactive | Potency [10]: 0.0329 µM (active)
